# Reference: publication PMC7862700, “An all-to-all approach to the identification of sequence-specific readers for epigenetic DNA modifications on cytosine”
# Experiments:
# Experiment in all cases: DAPPL (digital affinity profiling via proximity ligation, sequencing); 10 mM Tris-HCl pH 7.5, 50 mM NaCl, 1 mM DTT, 4% glycerol, room temperature, 30 min; GST-TFs on glutathione beads, 16-mer random dsDNA library, 0.1% formaldehyde crosslink after washing; high values mean tight binding
# FLI1 = biological target: T1, FLI1 (Homo sapiens, UniProt Q01543 1-452); settings: protein: recombinant; tags: N-terminal GST; dsDNA, one strand shown
# T1 sequence: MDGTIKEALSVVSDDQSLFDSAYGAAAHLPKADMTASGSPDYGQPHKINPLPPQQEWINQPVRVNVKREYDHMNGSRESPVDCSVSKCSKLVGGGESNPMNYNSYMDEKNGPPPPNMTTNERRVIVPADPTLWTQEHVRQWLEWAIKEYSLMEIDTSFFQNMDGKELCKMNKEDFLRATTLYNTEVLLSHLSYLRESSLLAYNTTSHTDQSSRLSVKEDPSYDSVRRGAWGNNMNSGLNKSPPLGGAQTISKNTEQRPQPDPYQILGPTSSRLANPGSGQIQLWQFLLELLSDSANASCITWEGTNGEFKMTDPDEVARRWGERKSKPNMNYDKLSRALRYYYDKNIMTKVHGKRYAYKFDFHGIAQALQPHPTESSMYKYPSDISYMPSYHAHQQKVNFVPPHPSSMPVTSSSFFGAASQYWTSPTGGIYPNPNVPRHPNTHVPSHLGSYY
# Summary of the method: (§1)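 A tag-only sample was pooled with DNA-barcoded human transcription factors that had been expressed in yeast as GST fusions and captured on glutathione beads. The pools were incubated for 30 min at room temperature with 200 nmole of a random double-stranded 16-mer DNA library in Tris/NaCl/DTT/glycerol buffer, then washed, crosslinked with 0.1% formaldehyde, proximity-ligated (BsaI/T4 ligase, 1 h, 37 °C), PCR-amplified and sequenced on an Illumina NextSeq500. Binding signal is each hexamer's read frequency for a factor divided by its frequency for the tag-only sample.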
# ELK1 = biological target: T2, ELK1 (Homo sapiens, UniProt P19419 1-428); settings: protein: recombinant; tags: N-terminal GST; dsDNA, one strand shown
# T2 sequence: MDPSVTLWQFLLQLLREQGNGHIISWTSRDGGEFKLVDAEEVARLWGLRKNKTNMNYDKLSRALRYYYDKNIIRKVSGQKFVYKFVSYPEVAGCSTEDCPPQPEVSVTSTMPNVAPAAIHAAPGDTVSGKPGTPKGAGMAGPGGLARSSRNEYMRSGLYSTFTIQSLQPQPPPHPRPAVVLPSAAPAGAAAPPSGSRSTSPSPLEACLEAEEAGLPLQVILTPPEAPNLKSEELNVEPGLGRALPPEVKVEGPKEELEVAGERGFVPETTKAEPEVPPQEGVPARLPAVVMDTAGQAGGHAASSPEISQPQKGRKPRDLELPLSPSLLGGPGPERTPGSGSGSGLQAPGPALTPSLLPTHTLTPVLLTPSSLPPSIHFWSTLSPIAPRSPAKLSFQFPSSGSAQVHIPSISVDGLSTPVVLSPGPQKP
# Summary of the method: as §1
# GABPA = biological target: T3, GABPA (Homo sapiens, UniProt Q06546 1-454); settings: protein: recombinant; tags: N-terminal GST; dsDNA, one strand shown
# T3 sequence: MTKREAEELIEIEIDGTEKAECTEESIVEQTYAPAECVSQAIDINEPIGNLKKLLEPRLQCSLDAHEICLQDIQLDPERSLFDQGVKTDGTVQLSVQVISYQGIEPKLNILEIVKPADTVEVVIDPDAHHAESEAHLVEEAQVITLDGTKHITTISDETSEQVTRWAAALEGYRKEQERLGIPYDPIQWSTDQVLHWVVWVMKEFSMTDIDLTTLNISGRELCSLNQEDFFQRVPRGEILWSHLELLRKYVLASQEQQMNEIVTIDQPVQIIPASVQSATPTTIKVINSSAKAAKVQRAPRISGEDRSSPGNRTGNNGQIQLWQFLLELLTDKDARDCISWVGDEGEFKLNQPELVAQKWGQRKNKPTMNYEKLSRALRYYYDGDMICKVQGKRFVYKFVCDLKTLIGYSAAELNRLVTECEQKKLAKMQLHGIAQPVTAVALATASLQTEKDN
# Summary of the method: as §1
# ERG = biological target: T4, ERG (Homo sapiens, UniProt P11308 1-479); settings: protein: recombinant; tags: N-terminal GST; dsDNA, one strand shown
# T4 sequence: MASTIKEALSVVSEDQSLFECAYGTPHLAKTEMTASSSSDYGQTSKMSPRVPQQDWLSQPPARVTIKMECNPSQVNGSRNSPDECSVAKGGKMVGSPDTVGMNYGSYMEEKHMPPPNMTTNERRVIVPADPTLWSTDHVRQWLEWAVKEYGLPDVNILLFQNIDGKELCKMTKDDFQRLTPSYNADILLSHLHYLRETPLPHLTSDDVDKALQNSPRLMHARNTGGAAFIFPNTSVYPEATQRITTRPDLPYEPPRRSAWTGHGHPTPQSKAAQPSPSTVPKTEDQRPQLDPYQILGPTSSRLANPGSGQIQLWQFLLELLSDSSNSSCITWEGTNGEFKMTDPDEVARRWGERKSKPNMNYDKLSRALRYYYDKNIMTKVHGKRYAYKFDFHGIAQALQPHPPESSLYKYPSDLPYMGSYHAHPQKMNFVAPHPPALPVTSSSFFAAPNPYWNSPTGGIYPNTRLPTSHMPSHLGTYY
# Summary of the method: as §1
# ELF1 = ELF1 (Homo sapiens, UniProt P32519 1-619); settings: protein: recombinant; tags: N-terminal GST; dsDNA, one strand shown
# Sequence of ELF1 (P32519 whole entry): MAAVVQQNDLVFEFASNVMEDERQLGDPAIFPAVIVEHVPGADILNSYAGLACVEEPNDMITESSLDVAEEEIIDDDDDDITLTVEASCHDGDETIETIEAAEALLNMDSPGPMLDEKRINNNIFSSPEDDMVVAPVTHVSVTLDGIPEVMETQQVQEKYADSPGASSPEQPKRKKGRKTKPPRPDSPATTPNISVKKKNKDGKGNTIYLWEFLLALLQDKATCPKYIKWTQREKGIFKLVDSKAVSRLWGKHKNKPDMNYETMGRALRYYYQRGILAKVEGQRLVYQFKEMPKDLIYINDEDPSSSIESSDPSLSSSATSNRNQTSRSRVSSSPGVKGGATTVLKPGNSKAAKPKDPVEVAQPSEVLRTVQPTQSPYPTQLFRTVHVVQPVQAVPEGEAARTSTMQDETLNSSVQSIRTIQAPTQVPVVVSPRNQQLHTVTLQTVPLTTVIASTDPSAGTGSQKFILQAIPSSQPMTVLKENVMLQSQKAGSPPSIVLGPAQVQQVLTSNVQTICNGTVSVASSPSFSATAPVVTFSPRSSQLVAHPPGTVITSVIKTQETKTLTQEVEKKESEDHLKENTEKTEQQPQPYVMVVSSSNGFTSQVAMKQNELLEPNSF
# Summary of the method: as §1
# EHF = biological target: T5, EHF (Homo sapiens, UniProt Q9NZC4 1-300); settings: protein: recombinant; tags: N-terminal GST; dsDNA, one strand shown
# T5 sequence: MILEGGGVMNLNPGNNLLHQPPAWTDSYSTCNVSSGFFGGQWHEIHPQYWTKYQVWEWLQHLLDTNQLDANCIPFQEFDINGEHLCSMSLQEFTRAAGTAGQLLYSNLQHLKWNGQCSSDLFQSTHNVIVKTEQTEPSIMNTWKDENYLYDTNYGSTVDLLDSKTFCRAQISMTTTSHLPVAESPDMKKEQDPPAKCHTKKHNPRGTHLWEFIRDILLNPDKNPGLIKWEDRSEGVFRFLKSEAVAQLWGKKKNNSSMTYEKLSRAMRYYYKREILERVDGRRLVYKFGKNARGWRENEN
# Summary of the method: as §1
# SPI1 = SPI1 (Homo sapiens, UniProt P17947 1-270); settings: protein: recombinant; tags: N-terminal GST; dsDNA, one strand shown
# Summary of the method: as §1
# SPIB = SPIB (Homo sapiens, UniProt Q01892 1-262); settings: protein: recombinant; tags: N-terminal GST; dsDNA, one strand shown
# Sequence of SPIB (Q01892 whole entry): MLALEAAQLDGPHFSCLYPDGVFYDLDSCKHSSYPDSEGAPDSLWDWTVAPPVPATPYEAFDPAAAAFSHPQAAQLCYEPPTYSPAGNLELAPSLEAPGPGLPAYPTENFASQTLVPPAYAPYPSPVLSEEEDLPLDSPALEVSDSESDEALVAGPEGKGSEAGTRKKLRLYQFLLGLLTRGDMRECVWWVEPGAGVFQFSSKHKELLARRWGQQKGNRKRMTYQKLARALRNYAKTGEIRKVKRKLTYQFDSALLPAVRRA
# Summary of the method: as §1
# ELK3 = biological target: T6, ELK3 (Homo sapiens, UniProt P41970 1-407); settings: protein: recombinant; tags: N-terminal GST; dsDNA, one strand shown
# T6 sequence: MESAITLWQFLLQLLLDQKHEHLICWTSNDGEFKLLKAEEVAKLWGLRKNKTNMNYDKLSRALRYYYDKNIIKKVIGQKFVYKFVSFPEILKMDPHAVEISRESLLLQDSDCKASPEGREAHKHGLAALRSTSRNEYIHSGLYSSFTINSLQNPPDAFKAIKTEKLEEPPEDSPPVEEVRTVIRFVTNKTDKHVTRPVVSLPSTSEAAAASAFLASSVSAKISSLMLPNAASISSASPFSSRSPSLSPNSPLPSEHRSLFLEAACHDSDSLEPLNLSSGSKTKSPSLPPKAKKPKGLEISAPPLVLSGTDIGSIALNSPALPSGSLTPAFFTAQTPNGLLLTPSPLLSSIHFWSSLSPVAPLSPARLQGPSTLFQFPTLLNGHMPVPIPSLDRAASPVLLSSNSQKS
# Summary of the method: as §1
# FEV = biological target: T7, FEV (Homo sapiens, UniProt Q99581 1-238); settings: protein: recombinant; tags: N-terminal GST; dsDNA, one strand shown
# T7 sequence: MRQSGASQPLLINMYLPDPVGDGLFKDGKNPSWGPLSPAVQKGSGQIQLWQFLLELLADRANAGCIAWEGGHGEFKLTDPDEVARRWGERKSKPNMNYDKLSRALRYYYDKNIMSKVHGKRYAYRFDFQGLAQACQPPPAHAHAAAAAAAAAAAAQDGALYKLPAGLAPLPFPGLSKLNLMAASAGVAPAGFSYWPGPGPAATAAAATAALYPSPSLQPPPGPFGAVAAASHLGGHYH
# Summary of the method: as §1
# ETV5 = ETV5 (Homo sapiens, UniProt P41161 1-510); settings: protein: recombinant; tags: N-terminal GST; dsDNA, one strand shown
# Sequence of ETV5 (P41161 whole entry): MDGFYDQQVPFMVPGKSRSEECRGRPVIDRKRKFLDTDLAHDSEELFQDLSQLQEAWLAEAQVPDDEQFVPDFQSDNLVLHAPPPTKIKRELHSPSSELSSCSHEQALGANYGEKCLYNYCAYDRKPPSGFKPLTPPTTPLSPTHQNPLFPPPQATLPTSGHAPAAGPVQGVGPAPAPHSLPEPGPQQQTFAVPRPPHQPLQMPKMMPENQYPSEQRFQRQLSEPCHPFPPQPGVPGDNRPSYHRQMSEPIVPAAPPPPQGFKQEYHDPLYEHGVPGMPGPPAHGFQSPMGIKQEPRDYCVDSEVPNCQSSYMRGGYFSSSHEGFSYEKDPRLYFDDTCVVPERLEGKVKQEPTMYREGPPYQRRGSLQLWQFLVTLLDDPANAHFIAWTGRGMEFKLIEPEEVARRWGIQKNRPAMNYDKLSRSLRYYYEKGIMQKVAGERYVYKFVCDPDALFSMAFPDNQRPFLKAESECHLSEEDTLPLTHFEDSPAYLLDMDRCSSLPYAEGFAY
# Summary of the method: as §1
# HSF1 = HSF1 (Homo sapiens, UniProt Q00613 1-529); settings: protein: recombinant; tags: N-terminal GST; chain copies: 3; dsDNA, one strand shown
# Sequence of HSF1 (Q00613 whole entry): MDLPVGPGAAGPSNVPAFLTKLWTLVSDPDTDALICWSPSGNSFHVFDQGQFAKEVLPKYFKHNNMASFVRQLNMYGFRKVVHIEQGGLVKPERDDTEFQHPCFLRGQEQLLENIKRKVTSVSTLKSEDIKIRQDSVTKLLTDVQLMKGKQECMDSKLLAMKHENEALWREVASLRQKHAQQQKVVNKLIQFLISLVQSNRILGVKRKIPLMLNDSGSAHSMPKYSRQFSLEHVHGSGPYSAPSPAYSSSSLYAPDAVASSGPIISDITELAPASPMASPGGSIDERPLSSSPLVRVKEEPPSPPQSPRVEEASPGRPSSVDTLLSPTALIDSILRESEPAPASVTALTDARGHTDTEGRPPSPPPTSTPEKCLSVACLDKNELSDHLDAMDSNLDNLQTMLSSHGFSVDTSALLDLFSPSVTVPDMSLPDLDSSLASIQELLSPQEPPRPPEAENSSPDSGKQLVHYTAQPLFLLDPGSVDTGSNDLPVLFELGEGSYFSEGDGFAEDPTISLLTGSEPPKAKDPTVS
# Summary of the method: as §1
# SPIC = biological target: T8, SPIC (Homo sapiens, UniProt Q8N5J4 1-248); settings: protein: recombinant; tags: N-terminal GST; dsDNA, one strand shown
# T8 sequence: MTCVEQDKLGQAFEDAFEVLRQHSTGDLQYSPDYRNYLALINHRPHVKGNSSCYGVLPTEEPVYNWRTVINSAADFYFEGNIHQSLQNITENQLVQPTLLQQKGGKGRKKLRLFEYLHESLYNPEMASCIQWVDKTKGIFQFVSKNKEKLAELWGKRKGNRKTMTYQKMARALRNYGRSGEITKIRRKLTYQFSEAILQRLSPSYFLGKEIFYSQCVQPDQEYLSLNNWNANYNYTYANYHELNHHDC
# Summary of the method: as §1
# ELF4 = ELF4 (Homo sapiens, UniProt Q99607 1-663); settings: protein: recombinant; tags: N-terminal GST; dsDNA, one strand shown
# Sequence of ELF4 (Q99607 whole entry): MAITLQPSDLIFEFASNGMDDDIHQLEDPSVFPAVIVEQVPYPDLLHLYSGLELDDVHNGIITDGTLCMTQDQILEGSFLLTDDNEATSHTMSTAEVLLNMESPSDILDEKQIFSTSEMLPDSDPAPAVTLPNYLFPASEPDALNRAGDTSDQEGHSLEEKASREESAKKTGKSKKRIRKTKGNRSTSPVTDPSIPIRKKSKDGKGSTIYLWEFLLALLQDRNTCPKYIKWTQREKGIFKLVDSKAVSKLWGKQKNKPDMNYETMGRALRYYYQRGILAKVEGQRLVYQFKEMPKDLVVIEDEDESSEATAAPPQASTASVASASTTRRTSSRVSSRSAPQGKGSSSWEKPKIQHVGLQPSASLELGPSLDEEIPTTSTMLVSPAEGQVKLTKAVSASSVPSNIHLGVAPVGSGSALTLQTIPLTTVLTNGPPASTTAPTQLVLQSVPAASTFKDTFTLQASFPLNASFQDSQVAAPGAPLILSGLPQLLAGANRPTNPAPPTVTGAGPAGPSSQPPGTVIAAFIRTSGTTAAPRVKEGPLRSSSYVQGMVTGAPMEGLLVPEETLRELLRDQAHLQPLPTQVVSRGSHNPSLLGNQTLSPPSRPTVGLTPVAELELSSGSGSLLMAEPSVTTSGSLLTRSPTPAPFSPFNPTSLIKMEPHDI
# Summary of the method: as §1
# ELK4 = biological target: T9, ELK4 (Homo sapiens, UniProt P28324-2 1-405); settings: protein: recombinant; tags: N-terminal GST; dsDNA, one strand shown
# T9 sequence: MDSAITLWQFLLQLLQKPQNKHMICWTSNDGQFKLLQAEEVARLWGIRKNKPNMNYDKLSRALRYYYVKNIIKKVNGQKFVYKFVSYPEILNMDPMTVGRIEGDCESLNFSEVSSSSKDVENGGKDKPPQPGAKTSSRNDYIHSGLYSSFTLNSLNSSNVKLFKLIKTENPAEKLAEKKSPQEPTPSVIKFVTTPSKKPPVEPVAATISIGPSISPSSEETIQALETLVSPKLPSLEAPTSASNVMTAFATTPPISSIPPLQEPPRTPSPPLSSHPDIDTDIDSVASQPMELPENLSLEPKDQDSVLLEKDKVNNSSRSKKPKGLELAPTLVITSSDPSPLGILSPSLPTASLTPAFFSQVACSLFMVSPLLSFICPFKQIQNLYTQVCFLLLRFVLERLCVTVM
# Summary of the method: as §1
# ETV2 = biological target: T10, ETV2 (Homo sapiens, UniProt O00321 1-342); settings: protein: recombinant; tags: N-terminal GST; dsDNA, one strand shown
# T10 sequence: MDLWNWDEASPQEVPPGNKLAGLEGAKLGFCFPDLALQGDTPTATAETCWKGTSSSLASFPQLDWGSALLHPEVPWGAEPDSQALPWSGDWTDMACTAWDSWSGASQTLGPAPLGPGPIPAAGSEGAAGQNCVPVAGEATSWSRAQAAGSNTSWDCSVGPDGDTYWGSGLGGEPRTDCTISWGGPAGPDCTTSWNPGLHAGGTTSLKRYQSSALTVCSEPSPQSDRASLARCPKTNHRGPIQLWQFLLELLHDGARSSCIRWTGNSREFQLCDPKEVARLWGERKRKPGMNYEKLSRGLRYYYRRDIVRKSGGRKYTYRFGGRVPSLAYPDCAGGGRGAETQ
# Summary of the method: as §1
# ELF3 = biological target: T11, ELF3 (Homo sapiens, UniProt P78545 1-371); settings: protein: recombinant; tags: N-terminal GST; dsDNA, one strand shown
# T11 sequence: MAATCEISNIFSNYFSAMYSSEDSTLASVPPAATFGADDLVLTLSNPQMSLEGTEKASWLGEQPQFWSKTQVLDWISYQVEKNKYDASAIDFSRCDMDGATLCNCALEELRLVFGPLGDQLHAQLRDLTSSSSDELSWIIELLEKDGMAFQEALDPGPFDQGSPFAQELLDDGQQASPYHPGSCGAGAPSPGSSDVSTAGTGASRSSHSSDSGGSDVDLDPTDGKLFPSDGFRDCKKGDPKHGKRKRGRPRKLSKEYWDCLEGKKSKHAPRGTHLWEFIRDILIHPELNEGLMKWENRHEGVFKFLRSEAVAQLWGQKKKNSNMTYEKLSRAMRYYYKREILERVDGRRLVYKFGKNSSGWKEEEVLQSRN
# Summary of the method: as §1
# CRX = CRX (Homo sapiens, UniProt O43186 1-299); settings: protein: recombinant; tags: N-terminal GST; dsDNA, one strand shown
# Sequence of CRX (O43186 whole entry): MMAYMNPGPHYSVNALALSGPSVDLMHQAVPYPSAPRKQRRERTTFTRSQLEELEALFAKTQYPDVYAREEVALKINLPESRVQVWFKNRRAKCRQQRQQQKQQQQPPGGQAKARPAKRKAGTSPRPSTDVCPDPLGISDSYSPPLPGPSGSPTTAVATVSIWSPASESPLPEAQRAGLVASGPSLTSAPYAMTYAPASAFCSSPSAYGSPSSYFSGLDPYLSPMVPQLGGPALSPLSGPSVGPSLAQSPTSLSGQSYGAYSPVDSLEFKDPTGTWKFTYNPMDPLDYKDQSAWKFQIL
# Summary of the method: as §1
# ETV1 = ETV1 (Homo sapiens, UniProt P50549 1-477); settings: protein: recombinant; tags: N-terminal GST; dsDNA, one strand shown
# Sequence of ETV1 (P50549 whole entry): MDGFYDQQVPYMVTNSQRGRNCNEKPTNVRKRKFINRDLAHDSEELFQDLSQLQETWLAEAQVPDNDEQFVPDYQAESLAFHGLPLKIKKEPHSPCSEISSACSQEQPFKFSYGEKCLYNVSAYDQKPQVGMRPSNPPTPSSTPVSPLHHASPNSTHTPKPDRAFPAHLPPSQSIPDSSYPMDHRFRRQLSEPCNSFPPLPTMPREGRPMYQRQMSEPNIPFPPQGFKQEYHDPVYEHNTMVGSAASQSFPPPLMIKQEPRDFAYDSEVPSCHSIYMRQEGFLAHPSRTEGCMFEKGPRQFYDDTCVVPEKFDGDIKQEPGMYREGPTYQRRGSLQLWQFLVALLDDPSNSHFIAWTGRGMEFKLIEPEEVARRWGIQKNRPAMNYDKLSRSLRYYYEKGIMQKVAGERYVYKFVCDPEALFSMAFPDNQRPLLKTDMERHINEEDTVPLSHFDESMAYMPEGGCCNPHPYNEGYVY
# Summary of the method: as §1
sequence,measurement,setting,value
CTAAGT,binding signal,FLI1,"1.21 fold enrichment (6-mer frequency, TF over GST control)"
same,binding signal,ELK1,"1.17 fold enrichment (6-mer frequency, TF over GST control)"
same,binding signal,GABPA,"1.26 fold enrichment (6-mer frequency, TF over GST control)"
same,binding signal,ERG,"1.18 fold enrichment (6-mer frequency, TF over GST control)"
same,binding signal,ELF1,"1.2 fold enrichment (6-mer frequency, TF over GST control)"
same,binding signal,EHF,"1.26 fold enrichment (6-mer frequency, TF over GST control)"
same,binding signal,SPI1,"1.19 fold enrichment (6-mer frequency, TF over GST control)"
same,binding signal,SPIB,"1.24 fold enrichment (6-mer frequency, TF over GST control)"
same,binding signal,ELK3,"1.16 fold enrichment (6-mer frequency, TF over GST control)"
same,binding signal,FEV,"1.13 fold enrichment (6-mer frequency, TF over GST control)"
same,binding signal,ETV5,"1.18 fold enrichment (6-mer frequency, TF over GST control)"
same,binding signal,HSF1,"1.3 fold enrichment (6-mer frequency, TF over GST control)"
same,binding signal,SPIC,"1.24 fold enrichment (6-mer frequency, TF over GST control)"
same,binding signal,ELF4,"1.24 fold enrichment (6-mer frequency, TF over GST control)"
same,binding signal,ELK4,"1.13 fold enrichment (6-mer frequency, TF over GST control)"
same,binding signal,ETV2,"1.24 fold enrichment (6-mer frequency, TF over GST control)"
same,binding signal,ELF3,"1.02 fold enrichment (6-mer frequency, TF over GST control)"
same,binding signal,CRX,"1.8 fold enrichment (6-mer frequency, TF over GST control)"
same,binding signal,ETV1,"1.18 fold enrichment (6-mer frequency, TF over GST control)"
